# Results published in PMC7862700, “An all-to-all approach to the identification of sequence-specific readers for epigenetic DNA modifications on cytosine”.
# Columns and labels:
# Experiment in all cases: DAPPL (digital affinity profiling via proximity ligation, sequencing); 10 mM Tris-HCl pH 7.5, 50 mM NaCl, 1 mM DTT, 4% glycerol, room temperature, 30 min; GST-TFs on glutathione beads, 16-mer random dsDNA library, 0.1% formaldehyde crosslink after washing; high values mean tight binding
# Conditions in all cases: protein: recombinant; tags: N-terminal GST; dsDNA, one strand shown
# FLI1 = molecular target: T1, FLI1 (Homo sapiens, UniProt Q01543 1-452)
# T1 sequence: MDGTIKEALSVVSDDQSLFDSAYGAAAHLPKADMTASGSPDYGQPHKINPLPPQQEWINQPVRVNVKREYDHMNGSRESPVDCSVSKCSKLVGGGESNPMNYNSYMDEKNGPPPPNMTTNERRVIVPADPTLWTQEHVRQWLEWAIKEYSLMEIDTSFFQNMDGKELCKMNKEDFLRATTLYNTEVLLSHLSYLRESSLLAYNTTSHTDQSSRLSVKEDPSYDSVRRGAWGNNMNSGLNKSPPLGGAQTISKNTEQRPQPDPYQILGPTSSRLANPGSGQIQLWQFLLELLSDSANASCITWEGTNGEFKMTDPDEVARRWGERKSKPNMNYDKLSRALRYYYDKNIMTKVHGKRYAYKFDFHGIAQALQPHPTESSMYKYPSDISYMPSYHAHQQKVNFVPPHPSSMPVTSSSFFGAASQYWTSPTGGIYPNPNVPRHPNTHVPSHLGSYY
# In short: (§1)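 Binding signal is given per hexamer as its read frequency for a factor divided by its frequency in the tag-only sample. GST-fused human transcription factors were expressed in yeast, captured on glutathione beads, barcoded with DNA and pooled with that sample, then incubated with 200 nmole of a 16-mer random double-stranded DNA library in Tris/NaCl/DTT/glycerol buffer for 30 min at room temperature. The pools were then washed, crosslinked, proximity-ligated, amplified by PCR and sequenced on an Illumina NextSeq500.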
# ELK1 = molecular target: T2, ELK1 (Homo sapiens, UniProt P19419 1-428)
# T2 sequence: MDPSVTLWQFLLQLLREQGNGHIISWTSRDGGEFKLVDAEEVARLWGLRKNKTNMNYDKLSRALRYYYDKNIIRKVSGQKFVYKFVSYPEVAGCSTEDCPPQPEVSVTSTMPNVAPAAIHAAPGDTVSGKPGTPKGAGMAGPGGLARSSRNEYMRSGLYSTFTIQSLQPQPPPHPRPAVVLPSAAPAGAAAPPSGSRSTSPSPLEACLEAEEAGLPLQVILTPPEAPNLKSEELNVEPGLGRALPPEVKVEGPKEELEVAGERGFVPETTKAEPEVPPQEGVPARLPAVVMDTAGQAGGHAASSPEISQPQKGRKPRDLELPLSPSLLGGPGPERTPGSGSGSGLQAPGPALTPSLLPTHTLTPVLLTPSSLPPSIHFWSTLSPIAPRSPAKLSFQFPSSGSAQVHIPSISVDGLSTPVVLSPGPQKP
# In short: as §1
# GABPA = molecular target: T3, GABPA (Homo sapiens, UniProt Q06546 1-454)
# T3 sequence: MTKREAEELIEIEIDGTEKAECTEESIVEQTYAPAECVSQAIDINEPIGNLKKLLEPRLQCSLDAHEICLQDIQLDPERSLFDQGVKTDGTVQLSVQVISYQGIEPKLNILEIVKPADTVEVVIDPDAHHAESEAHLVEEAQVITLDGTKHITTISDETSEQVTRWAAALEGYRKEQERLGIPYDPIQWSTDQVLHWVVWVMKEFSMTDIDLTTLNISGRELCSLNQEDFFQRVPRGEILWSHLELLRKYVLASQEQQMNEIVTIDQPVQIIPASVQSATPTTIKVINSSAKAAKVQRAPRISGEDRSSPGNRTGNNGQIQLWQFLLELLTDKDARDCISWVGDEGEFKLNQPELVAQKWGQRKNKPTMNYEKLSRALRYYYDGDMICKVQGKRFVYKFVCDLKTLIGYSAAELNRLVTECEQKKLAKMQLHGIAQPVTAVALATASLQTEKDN
# In short: as §1
# ERG = molecular target: T4, ERG (Homo sapiens, UniProt P11308 1-479)
# T4 sequence: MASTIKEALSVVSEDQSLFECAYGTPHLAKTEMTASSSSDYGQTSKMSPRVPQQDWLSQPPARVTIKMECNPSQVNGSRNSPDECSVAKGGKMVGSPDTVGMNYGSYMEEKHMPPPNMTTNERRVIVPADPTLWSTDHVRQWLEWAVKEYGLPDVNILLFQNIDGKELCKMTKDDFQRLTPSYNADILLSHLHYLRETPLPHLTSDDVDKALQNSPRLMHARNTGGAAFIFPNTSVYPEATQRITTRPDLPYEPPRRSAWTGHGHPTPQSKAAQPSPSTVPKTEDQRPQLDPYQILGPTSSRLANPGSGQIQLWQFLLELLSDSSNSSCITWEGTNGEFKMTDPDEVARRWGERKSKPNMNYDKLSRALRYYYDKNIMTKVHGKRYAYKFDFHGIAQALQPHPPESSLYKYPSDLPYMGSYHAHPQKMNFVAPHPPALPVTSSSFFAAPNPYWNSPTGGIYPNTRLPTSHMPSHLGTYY
# In short: as §1
# ELF1 = ELF1 (Homo sapiens, UniProt P32519 1-619)
# Sequence of ELF1 (P32519 whole entry): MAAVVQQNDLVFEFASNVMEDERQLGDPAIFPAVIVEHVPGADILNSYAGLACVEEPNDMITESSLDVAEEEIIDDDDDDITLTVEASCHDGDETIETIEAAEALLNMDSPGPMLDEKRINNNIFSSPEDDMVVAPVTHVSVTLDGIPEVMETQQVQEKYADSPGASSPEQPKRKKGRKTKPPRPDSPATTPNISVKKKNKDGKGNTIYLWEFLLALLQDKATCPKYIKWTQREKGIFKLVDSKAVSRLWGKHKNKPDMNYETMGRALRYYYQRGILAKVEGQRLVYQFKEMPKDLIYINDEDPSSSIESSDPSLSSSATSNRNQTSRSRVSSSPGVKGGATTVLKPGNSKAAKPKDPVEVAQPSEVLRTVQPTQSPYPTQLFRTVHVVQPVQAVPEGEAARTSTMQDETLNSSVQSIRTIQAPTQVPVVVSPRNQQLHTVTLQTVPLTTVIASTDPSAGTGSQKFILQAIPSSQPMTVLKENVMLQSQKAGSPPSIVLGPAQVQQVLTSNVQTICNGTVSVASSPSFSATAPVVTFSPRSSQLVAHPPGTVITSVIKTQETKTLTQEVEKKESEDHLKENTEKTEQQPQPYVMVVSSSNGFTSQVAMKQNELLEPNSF
# In short: as §1
# EHF = molecular target: T5, EHF (Homo sapiens, UniProt Q9NZC4 1-300)
# T5 sequence: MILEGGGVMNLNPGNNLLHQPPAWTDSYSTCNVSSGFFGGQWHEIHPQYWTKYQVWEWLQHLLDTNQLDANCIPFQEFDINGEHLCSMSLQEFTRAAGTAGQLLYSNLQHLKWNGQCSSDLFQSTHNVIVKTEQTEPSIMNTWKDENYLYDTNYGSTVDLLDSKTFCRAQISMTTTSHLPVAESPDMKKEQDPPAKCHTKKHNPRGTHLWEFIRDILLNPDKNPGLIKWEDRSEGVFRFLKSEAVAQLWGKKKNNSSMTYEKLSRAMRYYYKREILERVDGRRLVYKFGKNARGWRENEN
# In short: as §1
# SPI1 = SPI1 (Homo sapiens, UniProt P17947 1-270)
# In short: as §1
# SPIB = SPIB (Homo sapiens, UniProt Q01892 1-262)
# Sequence of SPIB (Q01892 whole entry): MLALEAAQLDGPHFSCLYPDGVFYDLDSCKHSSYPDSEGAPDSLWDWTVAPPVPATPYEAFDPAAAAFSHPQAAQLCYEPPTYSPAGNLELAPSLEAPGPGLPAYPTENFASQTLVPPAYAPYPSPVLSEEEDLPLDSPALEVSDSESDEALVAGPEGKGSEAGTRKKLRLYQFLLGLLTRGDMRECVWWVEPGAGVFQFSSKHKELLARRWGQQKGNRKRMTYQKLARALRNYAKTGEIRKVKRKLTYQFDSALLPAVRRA
# In short: as §1
# ELK3 = molecular target: T6, ELK3 (Homo sapiens, UniProt P41970 1-407)
# T6 sequence: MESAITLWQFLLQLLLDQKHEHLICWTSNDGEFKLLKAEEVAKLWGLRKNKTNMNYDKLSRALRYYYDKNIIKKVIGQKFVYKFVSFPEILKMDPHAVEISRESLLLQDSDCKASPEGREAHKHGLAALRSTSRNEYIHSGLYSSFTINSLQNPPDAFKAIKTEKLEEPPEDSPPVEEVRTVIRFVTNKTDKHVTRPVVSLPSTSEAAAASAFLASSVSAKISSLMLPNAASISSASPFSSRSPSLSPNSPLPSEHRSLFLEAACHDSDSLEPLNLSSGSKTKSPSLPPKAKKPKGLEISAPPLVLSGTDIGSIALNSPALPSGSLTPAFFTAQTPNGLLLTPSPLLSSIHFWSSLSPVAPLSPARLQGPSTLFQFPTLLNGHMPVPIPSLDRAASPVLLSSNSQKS
# In short: as §1
# FEV = molecular target: T7, FEV (Homo sapiens, UniProt Q99581 1-238)
# T7 sequence: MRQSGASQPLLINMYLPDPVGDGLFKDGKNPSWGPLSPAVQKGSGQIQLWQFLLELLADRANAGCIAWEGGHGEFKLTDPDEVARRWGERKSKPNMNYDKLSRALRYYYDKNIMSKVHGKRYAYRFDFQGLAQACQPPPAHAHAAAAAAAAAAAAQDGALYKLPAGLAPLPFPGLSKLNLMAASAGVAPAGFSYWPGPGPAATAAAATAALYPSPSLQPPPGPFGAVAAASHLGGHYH
# In short: as §1
# ETV5 = ETV5 (Homo sapiens, UniProt P41161 1-510)
# Sequence of ETV5 (P41161 whole entry): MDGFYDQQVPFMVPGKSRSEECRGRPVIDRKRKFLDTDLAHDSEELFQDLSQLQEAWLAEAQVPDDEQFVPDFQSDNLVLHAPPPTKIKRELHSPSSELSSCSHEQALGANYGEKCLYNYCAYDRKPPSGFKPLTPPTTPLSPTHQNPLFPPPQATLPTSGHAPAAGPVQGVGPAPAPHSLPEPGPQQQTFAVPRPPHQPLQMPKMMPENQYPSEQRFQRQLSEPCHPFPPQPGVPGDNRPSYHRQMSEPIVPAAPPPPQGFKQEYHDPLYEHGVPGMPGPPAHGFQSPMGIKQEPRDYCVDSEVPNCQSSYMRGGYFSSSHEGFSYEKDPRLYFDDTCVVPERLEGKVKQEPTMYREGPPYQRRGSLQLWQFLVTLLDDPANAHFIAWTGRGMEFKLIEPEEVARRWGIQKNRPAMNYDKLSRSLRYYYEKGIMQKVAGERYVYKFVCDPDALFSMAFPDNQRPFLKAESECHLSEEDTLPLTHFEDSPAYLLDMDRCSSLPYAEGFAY
# In short: as §1
# SPIC = molecular target: T8, SPIC (Homo sapiens, UniProt Q8N5J4 1-248)
# T8 sequence: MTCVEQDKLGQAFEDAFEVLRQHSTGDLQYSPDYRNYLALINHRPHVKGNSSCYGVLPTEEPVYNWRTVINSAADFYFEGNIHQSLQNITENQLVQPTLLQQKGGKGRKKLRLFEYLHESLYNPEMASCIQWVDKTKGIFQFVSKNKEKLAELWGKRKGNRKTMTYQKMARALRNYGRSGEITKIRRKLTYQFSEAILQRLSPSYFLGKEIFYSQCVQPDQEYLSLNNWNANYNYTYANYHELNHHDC
# In short: as §1
# ELF4 = ELF4 (Homo sapiens, UniProt Q99607 1-663)
# Sequence of ELF4 (Q99607 whole entry): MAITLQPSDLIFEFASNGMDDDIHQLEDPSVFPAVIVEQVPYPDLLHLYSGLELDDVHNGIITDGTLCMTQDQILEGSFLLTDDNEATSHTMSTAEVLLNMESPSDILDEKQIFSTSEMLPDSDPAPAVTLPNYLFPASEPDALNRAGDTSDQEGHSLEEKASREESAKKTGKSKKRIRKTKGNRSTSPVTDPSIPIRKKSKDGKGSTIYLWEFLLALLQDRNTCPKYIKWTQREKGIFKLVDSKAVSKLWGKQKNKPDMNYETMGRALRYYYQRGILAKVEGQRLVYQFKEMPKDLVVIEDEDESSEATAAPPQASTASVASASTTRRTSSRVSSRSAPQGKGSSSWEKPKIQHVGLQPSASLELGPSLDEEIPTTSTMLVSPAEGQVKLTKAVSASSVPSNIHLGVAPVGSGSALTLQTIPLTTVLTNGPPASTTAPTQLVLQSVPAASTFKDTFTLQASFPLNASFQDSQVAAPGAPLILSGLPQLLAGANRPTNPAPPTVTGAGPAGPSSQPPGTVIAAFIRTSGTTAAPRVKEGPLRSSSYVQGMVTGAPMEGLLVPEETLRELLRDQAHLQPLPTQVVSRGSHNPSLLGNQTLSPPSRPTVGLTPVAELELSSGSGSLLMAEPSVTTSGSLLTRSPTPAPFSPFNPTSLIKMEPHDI
# In short: as §1
# ELK4 = molecular target: T9, ELK4 (Homo sapiens, UniProt P28324-2 1-405)
# T9 sequence: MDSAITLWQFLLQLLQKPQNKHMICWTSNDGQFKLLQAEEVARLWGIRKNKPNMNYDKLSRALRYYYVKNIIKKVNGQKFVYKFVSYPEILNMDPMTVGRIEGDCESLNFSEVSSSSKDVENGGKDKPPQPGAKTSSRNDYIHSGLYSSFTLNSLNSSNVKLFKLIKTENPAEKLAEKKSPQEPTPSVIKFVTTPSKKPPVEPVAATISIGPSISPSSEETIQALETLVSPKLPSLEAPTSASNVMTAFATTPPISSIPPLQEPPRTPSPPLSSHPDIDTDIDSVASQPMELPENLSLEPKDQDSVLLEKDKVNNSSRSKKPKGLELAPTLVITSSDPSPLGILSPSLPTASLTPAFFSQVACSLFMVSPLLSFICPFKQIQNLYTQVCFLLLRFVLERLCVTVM
# In short: as §1
# ETV2 = molecular target: T10, ETV2 (Homo sapiens, UniProt O00321 1-342)
# T10 sequence: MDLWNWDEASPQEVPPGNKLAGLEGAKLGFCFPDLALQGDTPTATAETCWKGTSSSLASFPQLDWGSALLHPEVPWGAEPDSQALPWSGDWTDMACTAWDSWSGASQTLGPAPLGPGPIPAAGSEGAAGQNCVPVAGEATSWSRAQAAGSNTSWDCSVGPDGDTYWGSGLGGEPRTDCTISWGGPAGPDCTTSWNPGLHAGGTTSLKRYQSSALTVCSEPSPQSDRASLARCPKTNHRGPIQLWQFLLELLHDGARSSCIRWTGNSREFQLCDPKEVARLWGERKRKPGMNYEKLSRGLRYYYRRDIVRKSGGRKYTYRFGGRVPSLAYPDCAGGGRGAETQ
# In short: as §1
# ELF3 = molecular target: T11, ELF3 (Homo sapiens, UniProt P78545 1-371)
# T11 sequence: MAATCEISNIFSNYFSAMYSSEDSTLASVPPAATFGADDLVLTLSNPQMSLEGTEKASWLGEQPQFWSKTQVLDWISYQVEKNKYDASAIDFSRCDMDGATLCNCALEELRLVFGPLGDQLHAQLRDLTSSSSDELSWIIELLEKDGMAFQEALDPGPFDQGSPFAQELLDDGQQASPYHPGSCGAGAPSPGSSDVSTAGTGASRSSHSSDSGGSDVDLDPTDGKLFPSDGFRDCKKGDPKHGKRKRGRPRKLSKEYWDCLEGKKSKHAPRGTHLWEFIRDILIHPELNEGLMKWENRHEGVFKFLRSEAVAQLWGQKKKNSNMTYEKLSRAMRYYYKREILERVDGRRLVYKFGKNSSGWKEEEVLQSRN
# In short: as §1
# ETV1 = ETV1 (Homo sapiens, UniProt P50549 1-477)
# Sequence of ETV1 (P50549 whole entry): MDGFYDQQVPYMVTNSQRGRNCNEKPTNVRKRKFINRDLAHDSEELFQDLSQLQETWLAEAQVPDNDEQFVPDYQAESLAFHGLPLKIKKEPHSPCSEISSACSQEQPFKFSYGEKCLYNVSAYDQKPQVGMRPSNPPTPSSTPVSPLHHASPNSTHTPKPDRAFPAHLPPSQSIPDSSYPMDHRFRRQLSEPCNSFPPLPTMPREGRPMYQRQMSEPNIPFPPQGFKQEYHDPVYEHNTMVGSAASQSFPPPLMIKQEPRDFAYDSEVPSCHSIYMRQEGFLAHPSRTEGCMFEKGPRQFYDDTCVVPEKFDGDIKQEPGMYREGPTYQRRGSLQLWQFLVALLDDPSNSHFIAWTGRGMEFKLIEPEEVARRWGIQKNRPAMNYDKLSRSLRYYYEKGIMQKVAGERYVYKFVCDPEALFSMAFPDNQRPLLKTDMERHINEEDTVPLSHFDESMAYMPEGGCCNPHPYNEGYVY
# In short: as §1
sequence,measurement,setting,value
GTATGC,binding signal,FLI1,"1.22 fold enrichment (6-mer frequency, TF over GST control)"
same,binding signal,ELK1,"1.24 fold enrichment (6-mer frequency, TF over GST control)"
same,binding signal,GABPA,"1.17 fold enrichment (6-mer frequency, TF over GST control)"
same,binding signal,ERG,"1.11 fold enrichment (6-mer frequency, TF over GST control)"
same,binding signal,ELF1,"1.2 fold enrichment (6-mer frequency, TF over GST control)"
same,binding signal,EHF,"1.14 fold enrichment (6-mer frequency, TF over GST control)"
same,binding signal,SPI1,"1.23 fold enrichment (6-mer frequency, TF over GST control)"
same,binding signal,SPIB,"1.2 fold enrichment (6-mer frequency, TF over GST control)"
same,binding signal,ELK3,"1.13 fold enrichment (6-mer frequency, TF over GST control)"
same,binding signal,FEV,"1.15 fold enrichment (6-mer frequency, TF over GST control)"
same,binding signal,ETV5,"1.17 fold enrichment (6-mer frequency, TF over GST control)"
same,binding signal,SPIC,"1.14 fold enrichment (6-mer frequency, TF over GST control)"
same,binding signal,ELF4,"1.16 fold enrichment (6-mer frequency, TF over GST control)"
same,binding signal,ELK4,"1.23 fold enrichment (6-mer frequency, TF over GST control)"
same,binding signal,ETV2,"1.25 fold enrichment (6-mer frequency, TF over GST control)"
same,binding signal,ELF3,"1.1 fold enrichment (6-mer frequency, TF over GST control)"
same,binding signal,ETV1,"1.12 fold enrichment (6-mer frequency, TF over GST control)"
